Values joined by “and” are separate entries in the source; they are usually repeats but may differ in a detail not shown here. Equal entries are not always repeated. Results filed as inconclusive are left out. A call without a number means that no potency is given here. Where a structure was tested more than once in an assay, its records may differ in their call. Active and inactive are the calls of the source. Unless noted, calls come from the whole dose curve; as a rule, active = well fitted curve in the direction sought with a large enough effect in the repeat runs; inconclusive = weak or mixed curves; inactive = flat fitted curve, though single readings scatter.
tested on: not listed separately; experiment: qHTS assay to test for compound auto fluorescence at 535 nm (green) in HepG2 cell free culture (AID 720686); settings: Cell-free medium, green autofluorescence 485/535 nm; series mostly up to 91.3 µM; fluorescence, % of fluorescein control: at the top concentration

SMILES	outcome
N#Cc1nn(-c2c(Cl)cc(C(F)(F)F)cc2Cl)c(N)c1S(=O)C(F)(F)F (stereo not drawn)	inactive
O=NN(c1ccccc1)c1ccccc1	inactive
N#Cc1cccnc1	inactive
CC(C)COC(=O)c1ccccc1C(=O)OCC(C)C	inactive
O=[N+]([O-])c1ccc(Nc2ccccc2)cc1	inactive
CNC(=O)Oc1cccc2c1OC(C)(C)C2	inactive
ClC(Cl)=C(Cl)C(Cl)=C(Cl)Cl	inactive
CCCCOCC1CO1 (stereo not drawn)	inactive
ClCc1ccccn1	inactive
O=[N+]([O-])/N=C1\NCCN1Cc1ccc(Cl)nc1	inactive

tested on: not listed separately; experiment: qHTS assay to test for compound auto fluorescence at 460 nm (blue) in HepG2 cells (AID 720687); settings: autofluorescence 405/460 nm, 1 h; series mostly up to 91.3 µM; fluorescence, % of fluorescent control: at the top concentration
Summary of the method: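 Blue-channel autofluorescence (Ex/Em 405/460 nm, triamterene-equivalent) was measured after 1 hr compound exposure at 37 C, 5% CO2. Cells were HepG2, plated overnight at 37 C in MEM plus 10% FBS.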

SMILES	Potency
CCCCOC(=O)COC(=O)c1ccccc1C(=O)OCCCC	inactive
c1ccc(C2CO2)cc1 (stereo not drawn)	inactive
CC(C)Nc1nc(Cl)nc(NC(C)C)n1	inactive
CC(C)CON=O	inactive
CCCCCCCCCCCCCl	inactive
COP(=S)(OC)Oc1ccc(Sc2ccc(OP(=S)(OC)OC)cc2)cc1	inactive
Nc1ncn[nH]1	inactive
CC(C)(O)C#N	inactive
CCNc1nc(Cl)nc(NC(C)(C)C#N)n1	inactive
O=C1CCCO1	inactive
CCCCCCCC[N+](C)(CCCCCCCC)CCCCCCCC	inactive
CN(C)c1nc(=O)n(C2CCCCC2)c(=O)n1C	inactive
Cn1c(-c2ccccc2)cc(-c2ccccc2)[n+]1C	inactive
C[C@]12CCC(=O)C=C1CC[C@@H]1[C@@H]2CC[C@@]2(C)[C@H]1CC[C@]2(C)O	inactive
Clc1ccc(C(Cl)(Cl)Cl)cc1	inactive
O=P(OCCCl)(OCCCl)OCCCl	inactive
CCOP(=O)(OCC)OCC	inactive
CN(C)c1ccccc1	inactive
CCC1(c2ccc(N)cc2)CCC(=O)NC1=O (stereo not drawn)	inactive
CCOP(=S)(OCC)SCn1c(=O)oc2cc(Cl)ccc21	inactive
CC(C)=CC1C(C(=O)OCc2cccc(Oc3ccccc3)c2)C1(C)C (stereo not drawn)	inactive
O=C(O)c1nn(Cc2ccc(Cl)cc2Cl)c2ccccc12	inactive
O=NN(c1ccccc1)c1ccccc1	inactive
N#Cc1cccnc1	inactive
CC(C)COC(=O)c1ccccc1C(=O)OCC(C)C	inactive
CNC(=O)Oc1cccc2c1OC(C)(C)C2	inactive
CCCCOCC1CO1 (stereo not drawn)	inactive

molecular target: Glucocorticoid receptor (Homo sapiens) (UniProt P04150); experiment: qHTS assay to identify small molecule agonists of the glucocorticoid receptor (GR) signaling pathway (AID 720691; active = well fitted activation curve with a large enough effect in the signal ratio in the repeat runs, not every such curve was filed as active; the % refers to the signal ratio); settings: GR-bla HeLa, beta-lactamase reporter ratio, 18 h; series mostly up to 62.4 µM; activation: at the top concentration
Summary of the method: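 Reporter read-out: fluorescence intensity following 2 h room-temperature LiveBLAzer B/G FRET substrate loading. Prior step: GR-bla HeLa cells held 4 h, then treated 18 h at 37 C.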

Chain of Glucocorticoid receptor (Homo sapiens) (P04150 whole entry, looked up): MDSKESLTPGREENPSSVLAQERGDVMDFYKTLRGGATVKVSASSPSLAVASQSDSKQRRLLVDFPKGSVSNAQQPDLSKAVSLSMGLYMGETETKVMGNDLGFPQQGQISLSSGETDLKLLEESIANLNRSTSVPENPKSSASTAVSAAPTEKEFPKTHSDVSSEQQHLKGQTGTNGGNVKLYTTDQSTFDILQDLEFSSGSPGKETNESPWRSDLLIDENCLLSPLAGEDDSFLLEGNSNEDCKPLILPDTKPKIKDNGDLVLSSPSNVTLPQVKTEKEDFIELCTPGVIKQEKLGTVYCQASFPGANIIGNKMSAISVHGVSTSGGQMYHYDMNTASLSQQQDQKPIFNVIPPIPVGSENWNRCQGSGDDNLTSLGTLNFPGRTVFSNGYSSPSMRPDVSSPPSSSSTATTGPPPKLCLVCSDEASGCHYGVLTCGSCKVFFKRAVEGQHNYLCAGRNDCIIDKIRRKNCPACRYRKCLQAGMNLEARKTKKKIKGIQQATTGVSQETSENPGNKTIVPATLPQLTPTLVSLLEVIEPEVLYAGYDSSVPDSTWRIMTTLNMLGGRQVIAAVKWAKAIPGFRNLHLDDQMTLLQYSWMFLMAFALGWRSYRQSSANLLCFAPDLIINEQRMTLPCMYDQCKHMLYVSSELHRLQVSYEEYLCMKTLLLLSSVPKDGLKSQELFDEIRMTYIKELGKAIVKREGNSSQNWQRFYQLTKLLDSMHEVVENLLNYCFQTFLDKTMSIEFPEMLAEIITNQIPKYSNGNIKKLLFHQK

SMILES	outcome	activation
CCCCOC(=O)COC(=O)c1ccccc1C(=O)OCCCC	inactive	–
CC(C)(C#N)N=NC(C)(C)C#N	inactive	–
c1ccc(C2CO2)cc1 (stereo not drawn)	inactive	–
CC(C)CON=O	inactive	–
Clc1cccc(Cl)c1	inactive	–
CCCCCCCCCCCCCl	inactive	–
Nc1ncn[nH]1	inactive	–
NC(=O)CN1CCCC1=O	inactive	–
CCNc1nc(Cl)nc(NC(C)(C)C#N)n1	inactive	–
O=C1CCCO1	inactive	–
Cn1c(-c2ccccc2)cc(-c2ccccc2)[n+]1C	–	2.52% (inactive)
N#CCCCCC#N	inactive	–
C[C@]12CCC(=O)C=C1CC[C@@H]1[C@@H]2CC[C@@]2(C)[C@H]1CC[C@]2(C)O	–	-12.4% (inactive)
Clc1ccc(C(Cl)(Cl)Cl)cc1	inactive	–
O=P(OCCCl)(OCCCl)OCCCl	inactive	–
CCOP(=O)(OCC)OCC	inactive	–

SMILES	outcome	activation
COc1ccc(O)c(C(C)(C)C)c1	inactive	–
CN(C)c1ccccc1	inactive	–
CCC1(c2ccc(N)cc2)CCC(=O)NC1=O (stereo not drawn)	inactive	–
CCOP(=S)(OCC)SCn1c(=O)oc2cc(Cl)ccc21	inactive	–
CC(C)=CC1C(C(=O)OCc2cccc(Oc3ccccc3)c2)C1(C)C (stereo not drawn)	inactive	–
O=C(O)c1nn(Cc2ccc(Cl)cc2Cl)c2ccccc12	inactive	–
N#Cc1nn(-c2c(Cl)cc(C(F)(F)F)cc2Cl)c(N)c1S(=O)C(F)(F)F (stereo not drawn)	inactive	–
O=NN(c1ccccc1)c1ccccc1	inactive	–
N#Cc1cccnc1	inactive	–
CC(C)COC(=O)c1ccccc1C(=O)OCC(C)C	inactive	–
O=[N+]([O-])c1ccc(Nc2ccccc2)cc1	inactive	–
CNC(=O)Oc1cccc2c1OC(C)(C)C2	inactive	–
ClC(Cl)=C(Cl)C(Cl)=C(Cl)Cl	inactive	–
CCCCOCC1CO1 (stereo not drawn)	inactive	–
ClCc1ccccn1	inactive	–
O=[N+]([O-])/N=C1\NCCN1Cc1ccc(Cl)nc1	inactive	–

molecular target: Glucocorticoid receptor (Homo sapiens) (UniProt P04150); experiment: qHTS assay to identify small molecule antagonists of the glucocorticoid receptor (GR) signaling pathway (AID 720692; active = well fitted inhibition curve with a large enough effect in the signal ratio in the repeat runs, not every such curve was filed as active; the % refers to the signal ratio; note: potency is the fitted concentration of half-maximal effect); settings: GR-bla HeLa, beta-lactamase FRET ratio, dexamethasone-stimulated, 18 h; series mostly up to 58.5 µM; activity change, negative = inhibition: at the top concentration
Summary of the method: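 Dexamethasone (5 nM final) stimulated a stably integrated GRE-beta-lactamase reporter in HeLa cells during 18 h co-incubation with compounds; signal was quantified as fluorescence intensity of B/G FRET substrate after 2 h.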

SMILES	Potency	activity change, negative = inhibition
CCCCOC(=O)COC(=O)c1ccccc1C(=O)OCCCC	inactive	–
CC(C)(C#N)N=NC(C)(C)C#N	inactive	–
c1ccc(C2CO2)cc1 (stereo not drawn)	–	-4.38% [at 78.9 µM] (inactive)
CC(C)CON=O	inactive	–
Clc1cccc(Cl)c1	inactive	–
CCCCCCCCCCCCCl	inactive	–
Nc1ncn[nH]1	inactive	–
NC(=O)CN1CCCC1=O	inactive	–
CCNc1nc(Cl)nc(NC(C)(C)C#N)n1	inactive	–
O=C1CCCO1	–	3.1% (inactive)
N#CCCCCC#N	inactive	–
C[C@]12CCC(=O)C=C1CC[C@@H]1[C@@H]2CC[C@@]2(C)[C@H]1CC[C@]2(C)O	6.01 µM (active) and 4.25 µM (active) and 2.61 µM (active)	–
Clc1ccc(C(Cl)(Cl)Cl)cc1	–	-8.34% [at 78.9 µM] (inactive)
O=P(OCCCl)(OCCCl)OCCCl	inactive	–
CCOP(=O)(OCC)OCC	inactive	–
COc1ccc(O)c(C(C)(C)C)c1	inactive	–
CN(C)c1ccccc1	inactive	–
CCC1(c2ccc(N)cc2)CCC(=O)NC1=O (stereo not drawn)	inactive	–
CCOP(=S)(OCC)SCn1c(=O)oc2cc(Cl)ccc21	inactive	–
O=C(O)c1nn(Cc2ccc(Cl)cc2Cl)c2ccccc12	inactive and 43.4 µM (active)	–
O=NN(c1ccccc1)c1ccccc1	–	0.213% (inactive)
N#Cc1cccnc1	inactive	–
CC(C)COC(=O)c1ccccc1C(=O)OCC(C)C	inactive	–
O=[N+]([O-])c1ccc(Nc2ccccc2)cc1	49.4 µM (active)	–
CNC(=O)Oc1cccc2c1OC(C)(C)C2	inactive	–
ClC(Cl)=C(Cl)C(Cl)=C(Cl)Cl	–	6.28% (inactive)
CCCCOCC1CO1 (stereo not drawn)	inactive	–
ClCc1ccccn1	inactive	–
O=[N+]([O-])/N=C1\NCCN1Cc1ccc(Cl)nc1	inactive	–

From PubChem BioAssay (Tox21)
